Test results from the supplement of paper PMC9801561.

system: Escherichia coli Nissle 1917; test: DuctApe activity index of respiration/growth curve (0 no growth to 9 maximum) (index 0-9); higher = more growth / nutrient utilisation, active = 3 or more; extreme values may be limits of the assay; conditions: nutrient role: C-Source, carboxylic acid; incubation: 48 h, 37 °C
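Note: biolog PM4 phosphorus and sulfur plates, tetrazolium violet dye reduction read in the OmniLog every 15 min, kinetic curves scored by DuctApe, each plate run in triplicate.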

DuctApe activity index, active:
O=C(O)/C=C/C(=O)O [Fumaric acid] 8.33
O=C1O[C@@H]([C@H](O)CO)[C@H](O)[C@H]1O [D-Galactonic acid-g-Lactone] 8.33

DuctApe activity index, inactive:
O=C(O)CC(CC(=O)O)C(=O)O [Tricarballylic acid] 0
O=C(CO)[C@@H](O)[C@H](O)[C@@H](O)C(=O)O [5-Keto-D-Gluconic acid] 0
O=C(O)CC(O)(CC(=O)O)C(=O)O [Citric acid] 0
C=C(CC(=O)O)C(=O)O [Itaconic acid] 0
CC(O)(CC(=O)O)C(=O)O (stereo unspecified) [Citramalic acid] 0
O=CO [Formic acid] 0.333

same assay, conditions: nutrient role: sole nitrogen source (pyruvate carbon); incubation: 48 h, 37 °C

DuctApe activity index, active:
NC(=O)NC(N)=O [Biuret] 5
NCC(=O)N[C@@H](CCC(N)=O)C(=O)O 8.67

DuctApe activity index, inactive:
NCCO [Ethanolamine] 0
CC(O)C(N)=O (racemic) [DL-Lactamide] 0
N[C@H]1C(O)O[C@H](CO)[C@H](O)[C@@H]1O (stereo partly drawn) [D-Galactosamine] 0

same assay, conditions: nutrient role: sole phosphorus source (pyruvate carbon); incubation: 48 h, 37 °C

DuctApe activity index, active:
Nc1nc2c(ncn2[C@@H]2O[C@H](CO)[C@@H](OP(=O)(O)O)[C@H]2O)c(=O)[nH]1 [Guanosine 3`-Monophosphate] 9
N[C@@H]1[C@@H](O)[C@H](O)[C@@H](COP(=O)(O)O)O[C@@H]1O [D-Glucosamine-6-Phosphate] 8.67
O=C(O)[C@H](O)[C@@H](O)[C@H](O)[C@H](O)COP(=O)(O)O [6-Phospho-Gluconic acid] 9
N[C@H](COP(=O)(O)O)C(=O)O [O-Phospho-D-Serine] 8.67

same assay, conditions: nutrient role: sole sulfur source (pyruvate carbon); incubation: 48 h, 37 °C

DuctApe activity index, active:
O=S(=O)(O)CCO [2-Hydroxyethane Sulfonic acid] 8
CSCCC(NC(C)=O)C(=O)O (racemic) [N-Acetyl-D,L-Methionine] 7
C[S+]([O-])CC[C@H](N)C(=O)O (stereo partly drawn) [L-Methionine Sulfoxide] 7
CCCCS(=O)(=O)O [Butane Sulfonic acid] 8
N[C@@H](CS(=O)O)C(=O)O [L-Cysteine Sulfinic acid] 7.67
NC(N)=S [Thiourea] 6.33
NCCS(=O)O [Hypotaurine] 8

DuctApe activity index, inactive:
CC(=O)N[C@@H](CS)C(=O)O [N-Acetyl-L-Cysteine] 0.333
CSC[C@H](N)C(=O)O [S-Methyl-L-Cysteine] 0.333
